SMILES strings stand for the structures. Results with a measured potency or affinity are listed apart. Active and inactive are the calls of the source. Unless noted, the rule behind the calls is not given here.

In one test the target is Calcium-dependent protein kinase 1 (Plasmodium falciparum (isolate 3D7)) (UniProt P62344). Kind of test: PfCDPK1 kinase inhibitors, biochemical, TCAMS library (AID 1159585; cut-off not given, nearly all actives have IC50 up to about 0.98 µM;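 note: inhibitors leave more ATP so luminescence rises with inhibition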). The settings on record: recombinant PfCDPK1, Kinase-Glo ATP depletion luminescence.
Chain of Calcium-dependent protein kinase 1 (Plasmodium falciparum (isolate 3D7)) (P62344 whole entry, looked up): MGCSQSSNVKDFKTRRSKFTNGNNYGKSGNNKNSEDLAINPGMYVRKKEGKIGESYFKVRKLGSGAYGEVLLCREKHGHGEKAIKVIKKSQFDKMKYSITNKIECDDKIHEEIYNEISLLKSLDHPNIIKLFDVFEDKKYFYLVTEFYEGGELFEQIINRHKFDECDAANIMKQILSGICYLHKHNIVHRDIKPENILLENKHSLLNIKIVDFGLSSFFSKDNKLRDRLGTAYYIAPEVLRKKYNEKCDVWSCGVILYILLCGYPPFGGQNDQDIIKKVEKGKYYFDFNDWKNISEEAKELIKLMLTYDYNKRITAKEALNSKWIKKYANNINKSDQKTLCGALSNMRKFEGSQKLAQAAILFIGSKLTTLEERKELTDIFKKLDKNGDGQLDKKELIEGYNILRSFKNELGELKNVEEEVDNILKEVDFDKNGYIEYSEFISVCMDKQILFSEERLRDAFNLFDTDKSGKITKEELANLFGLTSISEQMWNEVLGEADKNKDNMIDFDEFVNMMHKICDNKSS
With `NC(N)=Nc1nc(-c2cccc(NC(=O)NCc3ccc(OC(F)(F)F)cc3)c2)cs1`, the outcome was inactive. The same measure, in the same setting: next, `C=CCc1cccc(CN2CCC(c3cc(=O)[nH]c(-c4ccccn4)n3)CC2)c1O`: “inactive”; `O=C(NCc1cccc(Cl)c1)c1ccc(CNC2CCN(Cc3ccccc3)CC2)cc1`: “inactive”; `CS(=O)(=O)N(c1ccc(F)cc1)c1cc(C(=O)N[C@@H](Cc2ccccc2)[C@H](O)CNCc2cccc(C(F)(F)F)c2)cc(N2CCCC2=O)c1`: “inactive”.

In the case of `Cc1ccc(S(=O)(=O)c2nc(S(=O)(=O)c3ccccc3)sc2NCC2CCCO2)cc1` (stereo not given), the outcome was inactive.

A further test deals with Plasmodium falciparum protein kinase 6 (PK6, PF3D7_1337100) (UniProt Q8IDW1). Kind of test: PfPK6 kinase inhibitors, biochemical, TCAMS library (AID 1159586). The settings on record: recombinant PfPK6, Kinase-Glo ATP depletion luminescence.
Chain of Plasmodium falciparum protein kinase 6 (PK6, PF3D7_1337100) (Q8IDW1 1-305): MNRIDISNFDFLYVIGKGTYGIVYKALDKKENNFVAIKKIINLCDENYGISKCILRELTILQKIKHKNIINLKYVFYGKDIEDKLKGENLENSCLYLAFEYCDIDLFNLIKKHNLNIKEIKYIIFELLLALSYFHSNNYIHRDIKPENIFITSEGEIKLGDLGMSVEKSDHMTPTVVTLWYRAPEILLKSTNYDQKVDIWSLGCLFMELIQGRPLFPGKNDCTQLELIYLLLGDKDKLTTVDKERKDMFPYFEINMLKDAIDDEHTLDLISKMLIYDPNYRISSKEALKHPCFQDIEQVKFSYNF
On to `CC[C@@H]([C@@H](Cc1cc2ccccc2s1)C(=O)N[C@@H](CCCCNC(=O)OCc1ccccc1)C(=O)Nc1ccccn1)N(O)C=O`, for which the outcome was inactive. On the same count and under the same terms, next, `CC(C)(C)c1ccc(C(=O)N2CCC3(CC2)C(=O)N(CC(=O)NCC2CCCO2)CN3c2ccccc2)cc1` (stereo not given): “inactive”. Turning to `NC(=O)c1cccc(CNC(=O)NC[C@H]2CN(Cc3ccc(Cl)c(Cl)c3)CCO2)c1`, the result was inactive. On the same count and under the same terms, next, `Cc1cc(Nc2cccc(Cl)c2)nc2ccc(NC(=O)c3ccc(=O)[nH]c3)cc12`: “inactive”; `COc1ccc(NC(=O)Nc2ccc(-c3cccc(-c4nc5c(C)cccc5[nH]4)c3)cc2)cc1`: “inactive”. Turning to `CN(C)CCN(Cc1ccccc1-c1ccc(CNCCc2ccccc2)cc1)C(=O)NC1CCCCC1`, the outcome was inactive. The same measure, in the same setting: then `CN1CCC(N(Cc2ccc(-c3ccc(C(F)(F)F)cc3)nc2)C(=O)Cn2c(CCc3cccc(F)c3F)cc(=O)c3ccccc32)CC1`, with “inactive”; and `CC(c1cccc(S(=O)(=O)NCc2cccc(C(F)(F)F)c2)c1)N1CCC(N2CCCCC2)CC1` (stereo not given), with “inactive”; and `CCCn1c(Sc2ccc(C#N)c([N+](=O)[O-])c2)nnc1-c1ccc(OC)cc1`, with “inactive”. Take `CCOC(=O)C(C(C)=O)C(c1ccccc1)C(C(C)=O)C(=O)OCC` (stereo not given): the result was inactive. Still for that read-out and setting: next, `FC(F)(F)c1ccc2nc(-c3cccc(-c4ccc(CNCCc5ccncc5)cc4)c3)[nH]c2c1`: “inactive”; `CC(C)c1nc(N2CCN(C(=S)NCc3ccccc3)CC2)c(C#N)c2c1COC(C)(C)C2`: “inactive”. On the same count and under the same terms, next, `O=C(NCCc1ccc(Cl)c(Cl)c1)[C@@H]1CCCN1C(=O)c1ccc(O)c(-c2ccc(Cl)c(Cl)c2)c1`: “inactive”. With `NCC1CCCN1Cc1cccc(-c2ccc(-c3nc4ccc(C(F)(F)F)cc4[nH]3)s2)c1` (stereo not given), the outcome was inactive. Same read-out and setting: next, `CN(CCCNc1ccc(C(=O)Nc2ccc(C(F)(F)F)cc2)cc1[N+](=O)[O-])Cc1ccccc1`: “inactive”; `Cc1ccc(-c2cc(C(=O)Nc3ccc(S(=O)(=O)N4CCCCC4C)cc3)[nH]n2)c(O)c1` (stereo not given): “inactive”; `COc1ccccc1-c1cccc(Nc2c(Nc3ccc(Cl)cc3)c(=O)c2=O)c1`: “inactive”. Turning to `O=C(Nc1cccnc1)c1cc(-c2cc(Cl)ccc2O)n[nH]1`, the outcome was inactive. Same read-out and setting: next, `Cc1ccc(NC(=O)c2ccc(CN3CCCN(CC4CCCCC4)CC3)cc2)cc1C`: “inactive”. Same read-out and setting: next, `Cc1cc(N2CCN(C(=O)OC(C)(C)C)CC2)ccc1N`: “inactive”; `O=C1CSc2ccc(CNC3CCN(CCc4c(F)cnc5ccc(F)cc45)CC3)nc2N1`: “inactive”. Turning to `CCN(CC)CCOc1c(Cl)cc(Cl)cc1CNCCCNc1cc(=O)c2ccccc2[nH]1`, the outcome was inactive. On the same count and under the same terms, next, `Cc1cc(NC(=O)NCCN2CCC(NS(=O)(=O)c3ccc(Br)cc3)C2)c2ccccc2n1` (stereo not given): “inactive”; `Cc1cc(N[C@@H](Cc2ccccc2)C(=O)Nc2ccccc2)nc(NCCc2cccnc2)n1`: “inactive”.

For the molecule `COc1ccc(C2CCN(CCCNC(=O)c3ccc(NC(=O)c4ccc(Cl)cc4)cc3)CC2)c(OC)c1`, the outcome was inactive. With `COc1ccccc1CCNc1nc(C)cc(N[C@@H](Cc2ccccc2)C(=O)NCCCOC(C)C)n1`, the outcome was inactive. The same measure, in the same setting: next, `Cc1ccccc1C(O)CNc1ccnc(Nc2cccc(C#N)c2)n1` (stereo not given): “inactive”. For the molecule `COc1cc2nc(Nc3ccc(C)cc3)nc(Nc3ccc(C)cc3)c2cc1OC`, the outcome was inactive.

For the molecule `CC(CCCCC(=O)Nc1ccc(CC(C)NCCc2cccc(Cl)c2)cc1)NCCc1cccc(Cl)c1` (stereo not given), the result was inactive.

For `CCc1cn2c3c(cc(C(=O)N[C@@H](Cc4ccccc4)[C@H](O)CN[C@@H](C)CC)cc13)N(C)S(=O)(=O)CC2`, the result was inactive.

Take `CCOc1ccc(NC(=O)c2ccc(CN3CCCN(Cc4cccc(O)c4)CC3)cc2)cc1`: the outcome was inactive. For `Cc1cccc2[nH]c(-c3ccc(-c4ccc(CN5CCC(C(N)=O)CC5)cc4)s3)nc12`, the result was inactive. For the molecule `CN(Cc1cc(C(F)(F)F)cc(C(F)(F)F)c1)C(=O)C(Cc1ccc(F)cc1)C1CCCNC1` (stereo not given), the outcome was inactive. For the molecule `Cc1cccc2[nH]c(-c3cccc(-c4cccc(NC(=O)c5ccncc5)c4)c3)nc12`, the outcome was inactive. The same measure, in the same setting: then `Oc1c(Cl)cc(-c2ccccc2)cc1CNC1CCCCC1`, with “inactive”; and `NC(N)=Nc1nc(-c2cccc(NC(=O)NCc3ccc(OC(F)(F)F)cc3)c2)cs1`, with “inactive”. Still for that read-out and setting: then `C=CCc1cccc(CN2CCC(c3cc(=O)[nH]c(-c4ccccn4)n3)CC2)c1O`, with “inactive”.

In the case of `O=C(NCc1cccc(Cl)c1)c1ccc(CNC2CCN(Cc3ccccc3)CC2)cc1`, the outcome was inactive.

With `CS(=O)(=O)N(c1ccc(F)cc1)c1cc(C(=O)N[C@@H](Cc2ccccc2)[C@H](O)CNCc2cccc(C(F)(F)F)c2)cc(N2CCCC2=O)c1`, the outcome was inactive. For the molecule `Cc1ccc(S(=O)(=O)c2nc(S(=O)(=O)c3ccccc3)sc2NCC2CCCO2)cc1` (stereo not given), the result was inactive.

The values above are taken from PubChem BioAssay.
